Screening data deposited in PubChem by several laboratories.
The list is not random: actives were taken first. Their share in the collection is about 2.9%.
EBV LMP1 NFkB = Epstein-Barr LMP1 NF-kappaB reporter inhibition. hit rate 0.69% among 350,000. inhibition, % at 12.5 µM. LMP1-induced NF-kappaB luciferase reporter cells, luminescence. AID 504558; in the data active = inhibition above about 41%; inconclusive = no clear call, values can overlap the other calls;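 note: 0% = neutral control wells and 100% = reference inhibitor control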
Shn3 3UTR inh = inhibitors of Schnurri-3 3'UTR reporter in osteoblasts | Clone20 osteoblast Shn3 3'UTR firefly luciferase, 24 h | hit rate 0.52% among 360,000 | inhibition, % at 12.5 µM | AID 588674;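 active = mean inhibition of at least 75% with every replicate also reaching 75%; inconclusive = mean inhibition at least 75% but some replicate below; inactive = mean inhibition below 75%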;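 note: 0% = median of neutral control wells and 100% = pilot-screen positive control compound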
KKLEB cytotox = reduces viability of KKLEB cystic fibrosis airway cells | KKLEB CF airway cells viability, ATPlite luminescence, overnight; hits give low values; cells stimulated with P. aeruginosa culture filtrate | activity change (cytotoxicity), % at 5 µM | hit rate 0.36% among 360,000 | AID 602141;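 active = corrected activity change at or below -50% at 5 µM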
Peg3 prom inh = inhibitors of Peg3 promoter. HeLa PEG-Prom luciferase reporter, luminescence, overnight. inhibition, % at 20 µM. hit rate 1.7% among 360,000. AID 588405;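 active = inhibition of at least 50% at 20 µM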
HIF-2a inh = HIF-2a inhibition | 786-0 RCC cells HIF-2a reporter, luciferase luminescence, overnight | inhibition, % at 18.8 µM | hit rate 0.72% among 360,000 | AID 624352;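 active = inhibition of the luminescence signal of 40% or more relative to plate controls, in a single-dose primary screen at 18.75 µM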
CF NFkB inh = inhibitors of cystic fibrosis induced NF-kB; KKLEB NF-kB-GFP reporter, PAF-induced, GFP fluorescence overnight; inhibition, % at 5 µM; hit rate 0.86% among 360,000;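 active = at least 50% inhibition at 5 µM, scaled per plate between neutral and stimulator controls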;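 note: PAF is a Pseudomonas aeruginosa culture filtrate used as stimulus; plate controls were PAF-stimulated DMSO wells for no effect and unstimulated DMSO wells for full effect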
Mdm2 MdmX conf = confirmation of inhibitors of human Mdm2/MdmX interaction, set 2. shares compounds with HIF-2a inh. SaOS-2 split-luciferase Mdm2/MdmX complementation, luminescence. inhibition, % at 8 µM. hit rate 99% among 740. AID 504601;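 active = mean inhibition of the luminescence signal across two replicates at or above 26 percent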
Target sequence (O15151 whole entry, looked up): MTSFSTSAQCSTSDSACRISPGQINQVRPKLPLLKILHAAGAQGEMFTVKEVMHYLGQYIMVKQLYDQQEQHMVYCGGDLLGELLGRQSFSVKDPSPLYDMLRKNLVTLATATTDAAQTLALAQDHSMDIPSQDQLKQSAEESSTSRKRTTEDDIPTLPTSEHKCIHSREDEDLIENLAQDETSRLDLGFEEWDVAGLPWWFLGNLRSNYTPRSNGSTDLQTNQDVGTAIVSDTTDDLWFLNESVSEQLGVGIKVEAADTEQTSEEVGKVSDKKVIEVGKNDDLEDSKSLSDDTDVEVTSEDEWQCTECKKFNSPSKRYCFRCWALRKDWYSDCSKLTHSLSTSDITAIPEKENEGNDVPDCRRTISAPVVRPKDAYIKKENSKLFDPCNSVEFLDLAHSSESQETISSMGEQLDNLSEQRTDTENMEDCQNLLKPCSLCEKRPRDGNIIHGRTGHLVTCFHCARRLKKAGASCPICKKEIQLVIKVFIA
Target sequence (Q00987 whole entry, looked up): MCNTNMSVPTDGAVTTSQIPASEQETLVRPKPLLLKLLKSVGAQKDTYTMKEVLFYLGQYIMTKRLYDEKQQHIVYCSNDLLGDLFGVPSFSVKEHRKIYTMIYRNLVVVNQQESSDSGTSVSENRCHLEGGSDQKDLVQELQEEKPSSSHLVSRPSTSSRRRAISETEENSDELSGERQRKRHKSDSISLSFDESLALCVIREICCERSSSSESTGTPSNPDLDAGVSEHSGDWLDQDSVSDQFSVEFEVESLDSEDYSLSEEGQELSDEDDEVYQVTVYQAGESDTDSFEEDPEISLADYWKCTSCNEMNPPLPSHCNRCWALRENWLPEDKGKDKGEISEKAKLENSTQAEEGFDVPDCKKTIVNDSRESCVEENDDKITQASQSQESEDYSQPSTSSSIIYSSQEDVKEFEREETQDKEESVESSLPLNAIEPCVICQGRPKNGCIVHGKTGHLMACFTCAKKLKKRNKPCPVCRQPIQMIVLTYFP
HIF-2a inh conf = confirmation of HIF-2a inhibitors; shares compounds with HIF-2a inh; 786-0 RCC cells, HIF-2a luciferase reporter luminescence, overnight; inhibition, % at 18.8 µM; hit rate 56% among 1,800; AID 651580;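 active = mean inhibition across four replicates of at least 40 percent at the single tested concentration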
HIF-1a cs = counter-screen for HIF-2a inhibitors: HIF-1a inhibition in MiaPaCa-2 cells. hit rate 72% among 1,800. inhibition, % at 18.8 µM. shares compounds with HIF-2a inh. MiaPaCa-2 HIF-1a luciferase reporter, desferoxamine, overnight;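 active = mean inhibition of the reporter signal across four replicates at the single tested dose of 50% or more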
Numbers without * were called inactive; ? = inconclusive; / = no result shown.

SMILES | EBV LMP1 NFkB | Shn3 3UTR inh | KKLEB cytotox | Peg3 prom inh | HIF-2a inh | CF NFkB inh | HIF-2a inh conf | HIF-1a cs | others
CCn1nc([N+](=O)[O-])c(C(C#N)c2nc3cc(C(F)(F)F)ccc3s2)c(Cl)c1=O (stereo unspecified) | 7 | 9 | -35 | 14 | -16 | 61* | / | / | Mdm2 MdmX conf=97*
O=C(Cn1nc(CNc2ccc(Cl)cc2)[n+]2c1CCCCC2)c1ccccc1 | -8 | -9 | 6 | 3 | -2 | 4 | / | /
CCN(CC)C(=O)NC1CCCCCCC1 | -9 | 5 | -4 | 5 | 15 | 2 | / | /
Nc1ccc(CC(N)c2csc(Nc3nncc4ccccc34)n2)cc1 (stereo unspecified) | / | -10 | -3 | 9 | -6 | 5 | / | /
NS(=O)(=O)c1ccc(CNC(=O)/C=C/c2cccc(Cl)c2)cc1 | 7 | -1 | -2 | 10 | 15 | -8 | / | /
c1ccc(-c2c(-c3ccccc3)n(Cc3ccco3)c3ncnc(NCCCn4ccnc4)c23)cc1 | 0 | 38 | -6 | 37 | 49* | 22 | 34 | 101*
CC(C)(C)c1cc(CCC(=O)NCc2ccncc2)cc(C(C)(C)C)c1O | -6 | 4 | 9 | 15 | 5 | -5 | / | /
c1c2c(cc3sc(N4CCOCC4)nc13)OCCO2 | 62* | 43 | -9 | 28 | 55* | 15 | 63* | 24
COc1nc(N)nc2nc[nH]c12 | 0 | 2 | 10 | -7 | 2 | -10 | / | /
O=C1CCc2cc(S(=O)(=O)Nc3ccccc3)cc3c2N1CC3 | 8 | -10 | -7 | 11 | -2 | -14 | / | /
N=c1n(CCN2CCCCC2)c2ccccc2n1CC(=O)c1ccc(Cl)c(Cl)c1 | / | 6 | -19 | 34 | -28 | 15 | / | /
COc1cc(/C=C2/CCC/C(=C\c3cc(O)c(OC)c(Cl)c3)C2=O)cc(Cl)c1O | -12 | 45 | 2 | 3 | 91* | -54 | / | / | Mdm2 MdmX conf=103*
CC(=O)c1cccc(Nc2ncnc3ccc(Br)cc23)c1 | 3 | 1 | -11 | 23 | 21 | 46 | / | /
Cc1ccc(NC(=O)c2cc(-c3ccccc3)n[nH]2)cc1 | -26 | -12 | 2 | -122 | -230 | 14 | / | /
CCOC(=O)COc1ccc(S(=O)(=O)N2CCN(c3ccccc3)CC2)cc1 | -1 | 8 | -8 | 6 | 67* | 9 | 19 | 0
CC(C)NC(=O)/C(C#N)=C/c1cccc(NC(=O)c2ccccc2Cl)c1 | 14 | 8 | -18 | 9 | 48* | 25 | 34 | 15
COc1ccc(Cn2c(SCc3ccccc3C)nc3cc(OC)c(OC)cc3c2=N)cc1 | -17 | 90* | -31 | 102* | 96* | -4 | 12 | 107*
Cc1nn(-c2ccccc2)c(Cl)c1/C=N/Nc1ccc(Cl)c(C(=O)O)c1 | 18 | 40 | 6 | -18 | 61* | -4 | 56* | -56
Cc1cc(C)c2nc(NC(=O)c3ccc([N+](=O)[O-])o3)sc2c1 | -1 | -5 | -6 | -77 | -127 | -30 | / | /
O=C(c1ccc(N2CCN(C(=O)c3ccc(F)cc3F)CC2)cc1)c1cccc(F)c1 | 17 | 52 | 2 | 18 | 11 | 12 | / | /
COc1ccc(C2c3ccc4ccccc4c3Oc3ncn(CCCN(C)C)c(=N)c32)cc1 (stereo unspecified) | -35 | 60 | -18 | 112* | 93* | 13 | -2 | 105* | Mdm2 MdmX conf=102*
COC(=O)c1cccc(-c2noc(-c3ccccc3F)n2)c1 | 38 | -29 | -3 | -291 | 52* | -13 | 65* | -107
O=C(/C=C/c1cccc(Cl)c1)c1ccc([N+](=O)[O-])o1 | -19 | 95* | -46 | 99* | 97* | 87* | / | / | Mdm2 MdmX conf=102*
CC1=C(C(=O)Nc2ccc([N+](=O)[O-])cc2)C(c2cccc(C(F)(F)F)c2)NC(=S)N1c1ccccc1 (stereo unspecified) | -3 | 38 | -18 | 88* | 56* | -2 | -44 | 60*
CC(C)(C)C(=O)Cn1ncc(Cl)c(Cl)c1=O | 1 | 34 | -18 | 104* | 95* | 46 | -12 | 106*
SMILES | EBV LMP1 NFkB | Shn3 3UTR inh | KKLEB cytotox | Peg3 prom inh | HIF-2a inh | CF NFkB inh | HIF-2a inh conf | HIF-1a cs | others
Cc1sc(NC(=O)c2ccc(OCC(C)C)cc2)c(C(N)=O)c1-c1ccc(Cl)cc1Cl | 0 | 16 | -9 | 22 | 29 | -1 | / | /
CN1OC[C@@H]2CN(C(=S)NCCc3ccccc3)[C@H](c3ccc(N4CCCCC4)cc3)C[C@@H]21 | / | 9 | 19 | 16 | 3 | -12 | / | /
COc1ccc2nc(C)cc(Nc3ccc(C)cc3)c2c1 | 1 | 8 | 10 | 24 | 10 | -20 | / | /
O=C(OCn1ncc(Cl)c(Cl)c1=O)c1ccccc1Cl | 86* | 99* | -90* | 102* | 95* | 99* | 98* | 106*
Nn1c(-c2ccc(F)cc2)nc2ccccc2c1=O | -2 | -7 | 8 | -11 | -16 | -18 | / | /
COC(=O)COc1ccc(S(=O)(=O)N2CCN(c3ccccc3F)CC2)cc1C | -9 | -57 | -9 | 7 | 53* | 2 | 5 | -7
O=C(Nc1ccc(NC(=O)c2ccco2)cc1)c1ccc2c(c1)OCCO2 | -8 | 8 | 11 | -37 | 46* | 10 | 69* | 11
COc1ccccc1NC(=O)c1nc(S(=O)(=O)Cc2ccccc2)ncc1Cl | 1 | 99* | -85* | 105* | 89* | 83* | 83* | 104* | Mdm2 MdmX conf=101*
Cc1ccc(NC(=O)CSc2nc3ccccc3c(=O)n2CCCN2CCCCC2)cc1Cl | -16 | 21 | -23 | 114* | 4 | 15 | / | / | Mdm2 MdmX conf=103*
O=c1c2ccccc2nc(/C=C/c2ccc([N+](=O)[O-])cc2)n1CCCO | -2 | -30 | 6 | 12 | 11 | -5 | / | /
CN(C)c1ncnc2c1ncn2C1OC(CO)C(O)C1O (stereo unspecified) | 36 | 96* | -43 | 28 | 52* | 46 | 26 | 42
COc1ccccc1Cn1c(=O)c2ccccc2n2c(SCc3csc(C)n3)nnc12 | 1 | 2 | 5 | 15 | 19 | -13 | / | /
CCN(CC(=O)Nc1cccc(Br)c1)Cc1nc2ccccc2c(=O)[nH]1 | -7 | 11 | -8 | 25 | 42* | 8 | 6 | 26
OCC1OC(n2ccc3c2ncn2ncnc32)C(O)C1O (stereo unspecified) | 13 | 9 | -57* | 35 | 54* | 68* | 37 | 54*
C#CCn1cc[n+](CC(=O)N(C)C)c1 | -8 | 3 | 6 | 6 | -6 | -10 | / | /
